# Inconclusive results are not listed. Calls of active or inactive are those of the source. Calls follow the shape of the full dose curve.
# Test: qHTS assay to identify small molecule agonists of H2AX - cell viability counter screen (AID 1224847); also: top concentration of the series differs between compounds; nearly all actives have a fitted effect of over 30% in size
# Conditions: CHO-K1 viability, CellTiter-Glo luminescence, 3 h; series mostly up to 154 µM
# From the text: National Center for Advancing Translational Sciences [NCATS]
# NIH Chemical Genomics Center [NCGC]
# U.S. Environmental Protection Agency [EPA]
# National Institutes of Environmental Health Sciences [NIEHS]
# National Toxicology Program [NTP]
# U.S. Food and Drug Administration [FDA]
# HTRF phospho-H2AX (Ser139) assay (Cisbio Bioassays, US) enables the quantitative detection of the histone variant H2AX when phosphorylated on serine 139. When double-stranded DNA breaks, either by ionizing radiation or endogenous physiological processes, H2AX becomes phosphorylated at Ser139. This phospho-Ser139 serves as a sensitive biomarker for the detection of such breaks, localizing the site of DNA repair. So, HTRF phospho-H2AX Ser139 is a pertinent assay to study genome stability, the cell cycle, DNA repair, and it serves as a biomarker for cancer, and to understand aging. Wild type CHO-K1 cells were used to identify the inducers of Phospho-H2AX Ser 139 from the Tox21 compound collections. Also cytotoxicity of the Tox21 10K compound library against the CHO-K1 cell line was tested by measuring the cell viability using CellTiter-Glo assay (Promega, Madison, WI).
# Tox21 Assay Protocol Summary:
# The CHO-K1 cells suspended in culture medium containing 10% FBS were dispensed at 1000 cells/ 3 ul/well in 1536-well white wall/solid bottom plates (Greiner Bio-One North America, NC) using a Multidrop Combi (Thermo Fisher Scientific Inc., Waltham, MA). After the assay plates were incubated at 37C overnight, 23 nl of compounds at 15 concentrations (from 5-48 columns) or positive control (from 1 to 4 columns) were transferred to the assay plates using a Pintool station (Wako, San Diego, CA) into each well resulting in a final DMSO concentration of 0.76%. After 3hr incubation at 37C, 3 uL/well CellTiter-Glo luminescent cell viability reagent (Promega Corporation, Madison, WI) was added using a Flying Reagent Dispenser (FRD) (Aurora Discovery, CA). After incubation at room temperature for 30 min, the luminescence intensity was read using a ViewLux plate reader (PerkinElmer, Waltham, MA).
row,Compound,outcome
1,CCOc1ccc(NC(=O)CC(C)O)cc1 (stereo not given),inactive
2,Cn1cc[nH]c1=S,inactive
3,O=C(O)c1cc(N=Nc2ccc(S(=O)(=O)Nc3ccccn3)cc2)ccc1O,inactive
4,Cc1noc(NS(=O)(=O)c2ccc(N)cc2)c1C,inactive
5,O=C(C1CCCCC1)N1CC(=O)N2CCc3ccccc3C2C1 (stereo not given),inactive
6,CC1(C)[C@@H]2CC[C@@]1(C)C(=O)C2,inactive
7,CCCNC(=O)NS(=O)(=O)c1ccc(Cl)cc1,inactive
8,CC(O)CN(CCN(CC(C)O)CC(C)O)CC(C)O (stereo not given),inactive
9,C/C=C/c1ccc(OC)cc1,inactive
10,COc1ccc2[nH]cc(CCNC(C)=O)c2c1,inactive
11,O=NO,inactive
12,C[C@]12C=CC(=O)C=C1CC[C@@H]1[C@@H]2[C@@H](O)C[C@@]2(C)[C@H]1CC[C@]2(O)C(=O)CO,inactive
13,CC(C)(Oc1ccc(C2CC2(Cl)Cl)cc1)C(=O)O (stereo not given),inactive
14,O=C(O)C(=O)O,inactive
15,O=C(O)/C=C\C(=O)O,inactive
16,CCCCC(CC)COC(=O)/C=C/c1ccc(OC)cc1 (stereo not given),inactive
17,COc1c2occc2cc2ccc(=O)oc12,inactive
18,OCCc1ccccc1,inactive
19,O=C(c1ccccc1)c1ccccc1,inactive
20,Cc1cn([C@H]2C[C@H](N=[N+]=[N-])[C@@H](CO)O2)c(=O)[nH]c1=O,inactive

row,Compound,outcome
1,CCCCCCCCCCCCCCCC(=O)O,inactive
2,CC(O)CO (stereo not given),inactive
3,CCCN(CCC)S(=O)(=O)c1ccc(C(=O)O)cc1,inactive
4,N=C(N)c1ccc(OCCCCCOc2ccc(C(=N)N)cc2)cc1,inactive
5,O=C(O)CCCCC(=O)O,inactive
6,Cc1ccc(S(=O)(=O)NC(=O)NN2CCCCCC2)cc1,inactive
7,CC(=O)NS(=O)(=O)c1ccc(N)cc1,inactive
8,Cc1ccccc1C(OCCN(C)C)c1ccccc1 (stereo not given),inactive
9,CCCC(CCC)C(=O)O,inactive
10,CC(=O)OCC(COC(C)=O)OC(C)=O,inactive
11,O=C1NC(=O)c2ccccc21,inactive
12,O=C(O)c1cccnc1,inactive
13,O=C1CN(/N=C/c2ccc([N+](=O)[O-])o2)C(=O)N1,inactive
14,O=C(O)c1[nH]n(-c2ccc(S(=O)(=O)O)cc2)c(=O)c1N=Nc1ccc(S(=O)(=O)O)cc1,inactive
15,CCCC(O)C(CC)CO (stereo not given),inactive
16,O=C(O)c1cccc([N+](=O)[O-])c1,inactive
17,Nc1ccc(S(=O)(=O)c2ccc(N)cc2)cc1,inactive
18,Cc1cc(=O)n(-c2ccccc2)n1C,inactive
19,NS(=O)(=O)c1cc(C(=O)O)c(NCc2ccco2)cc1Cl,inactive
20,CCCCC1C(=O)N(c2ccccc2)N(c2ccccc2)C1=O,inactive

# Source: PubChem BioAssay (Tox21)
